L major viab – reduces viability of Leishmania major promastigotes; inhibition, % at 10 µM; resazurin fluorescence viability; AID 1063; hit rate 9% among 200,000; in the data active means inhibition above about 50%;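 further: promastigotes grown with compound for 44 hours at 28 °C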
RAM inhibit – yeast RAM network inhibition; S. cerevisiae dse1pr::URA3 reporter, 5-FOA growth OD615, 2 d; analog-sensitive cbk1-as2 kinase mutant strain; inhibition, % at 50 µM; hit rate 1.8% among 190,000; AID 868;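 active means inhibition above a set limit, 3 SD over mean compound inhibition, cut at about 8.4% in these data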;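 further: 0% = DMSO-only wells with no growth and 100% = 10 µM 1-NA-PP1 full growth; inhibition rescues growth on 5-FOA so higher OD means more RAM inhibition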
WT yeast gro inh – growth inhibition of WT yeast, mitochondrial fusion screen; mitochondrial fusion phenotypic screen, WT strain; inhibition, % at 10 µM; hit rate 2.1% among 190,000; AID 1362; in the data active means inhibition above about 58%; tested in S. cerevisiae
CHOP inh – inhibitors of CHOP induction in ER stress response; inhibition, % at 10 µM; CHO-K1 CHOP-promoter luciferase, tunicamycin-induced, 15-18 h; hit rate 3.8% among 220,000;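 active means compounds that reduced the stress-induced luciferase reporter signal by more than about 70% of percent inhibition, limit read from the data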;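 further: 0% = tunicamycin plus vehicle and 100% = wells without tunicamycin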
The depositor's hits bear a star; / = not tested or not shown. In the library only some 13% were active in any assay of this set; here they are far more common.

SMILES	L major viab	RAM inhibit	WT yeast gro inh	CHOP inh
Cc1ncsc1C(=O)N1N=C2/C(=C/c3ccc(N4CCOCC4)cc3)CCCC2C1c1ccc(N2CCOCC2)cc1 (stereo unspecified)	32	2	12	36
CCOc1ccc(C(=O)Nc2cccc3ncccc23)cc1Br	10	1	6	40
Cc1cccc(-c2cc3nc(-c4ccccc4)cc(N4CCC5(CC4)OCCO5)n3n2)c1	47	7	35	7
CCc1c(C)c(C#N)c2nc3ccccc3n2c1NCCN(C)C	22	1	41	-12
CCN1CCN(c2nc(-c3ccncc3)nc3ccccc23)CC1	100*	1	-11	48
CCCN1C(=O)/C(=C2\SC(N3CCCCC3)=NC2=O)c2ccccc21	64*	1	6	2
CS(=O)(=O)c1[nH]nc(-c2ccccc2)c1C#N	/	/	/	-6
c1ccc(-c2nc(-c3cccnc3)n[nH]2)cc1	-2	1	5	8
CCCCN(CC)S(=O)(=O)c1ccc(C(=O)N(CCCN(C)C)c2nc3cc(C)cc(C)c3s2)cc1	100*	-1	96*	87*
CCCCNCC1C(Oc2ccc(Cl)cc2)C(=O)N1c1ccccc1C (stereo unspecified)	41	1	23	77*
COC(=O)c1ccc(Oc2c(F)c(F)nc(N3CCOCC3)c2F)cc1	-1	2	41	28
COC(=O)c1ccc(NCCc2csc(-c3ccc(C)cc3)n2)c([N+](=O)[O-])c1	-5	5	3	2
COc1ccc(/C=C/C(=O)Nc2sc3c(c2C(=O)NCc2cccnc2)CCCC3)cc1	7	1	17	81*
Cc1ccc(NC(=O)NNc2cccc(Cl)n2)cc1	-2	5	1	18
CCOc1ccc(NCc2nc3ccccc3n2CCOc2ccccc2)cc1	72*	0	33	28
Cc1ccc(SCc2cc(=O)n(C)[nH]2)cc1	-7	0	4	7
O=S(=O)(c1ccc(N2CCN(CCO)CC2)nc1)N1CCCCC1	60*	2	-2	0
Cc1cc(C)cc(NC(=O)Cn2nnc3ccccc3c2=O)c1	-1	3	-3	11
COc1ccc(N(CC(=O)NC2CCCC2)C(=O)Cn2nnc(-c3ccc(F)cc3)n2)cc1OC	4	9.3*	0	19
CC(C)(C)c1ccc(C(=O)NNc2cc(Cl)cc(Cl)c2)cc1	/	/	/	-26
CCCOC(=O)c1cccc(NC(=O)COc2ccc([N+](=O)[O-])cc2)c1	-6	10*	2	34
CCN(CC)CCCn1c(C)cc2c(c1=O)C(c1cccc(Cl)c1)C(C#N)=C(N)O2 (stereo unspecified)	67*	1	74*	-6
CCCCOc1ccc(/C=C/C(=O)Nc2ccc([N+](=O)[O-])cc2C)cc1	-7	8	8	80*
O=c1c2ccccc2nc(/C=C/c2cccc([N+](=O)[O-])c2)n1CCCO	21	/	/	/
O=C1/C(=C\c2ccc(Br)o2)SC(=Nc2ccccc2)N1c1ccccc1	1	11*	1	6
SMILES	L major viab	RAM inhibit	WT yeast gro inh	CHOP inh
COc1ccc(-c2cc(C(F)(F)F)nc(-n3ccnc3)n2)cc1	16	4	11	-8
Oc1[nH]c(=S)sc1/C=C1\C(c2ccccc2)=Nc2ccccc21	83*	5	-14	16
COc1ccc(OCCSc2nnc(C(C)NC(=O)c3ccccc3F)n2C)cc1 (stereo unspecified)	-2	-1	14	5
Cc1ccc(S(=O)(=O)CCC(=O)NCCN2C(=O)S/C(=C\c3ccccc3)C2=O)cc1	8	6	7	37
CCCOc1ccc(-c2nc[nH]c2[N+](=O)[O-])cc1	19	1	1	-19
Cc1cccc(-c2noc(CCC(=O)Nc3ccccc3)n2)c1	18	-1	3	17
COc1ccc(NC(=O)COC(=O)C2CCC(C(C)(C)C)CC2)c([N+](=O)[O-])c1 (stereo unspecified)	2	11*	19	20
Cn1c(=O)c2c(SCc3cccnc3)nc(C3CC3)nc2n(C)c1=O	53*	0	5	25
Cc1cccc(OCC(=O)N2CCC(N3CCOCC3)CC2)c1	92*	2	-40	6
Cc1cc(C(=O)N2CCN(C/C=C/c3ccccc3)CC2)cs1	11	1	11	-4
COc1cccc(C(c2c(NC(=O)c3ccccc3)sc(C)c2C)N2CCN(C)CC2)c1 (stereo unspecified)	34	0	53	23
CON1C(=O)C(=O)N(OC)C(C)(C)C1(C)C	-6	1	4	-7
O=C(NC1CCCCCC1)c1cccs1	-7	1	5	14
CCN(c1cccc(C)c1)S(=O)(=O)c1ccc2c3c(cccc13)C(=O)N2	99*	8.5*	-8	57
COc1ccc(-c2cc3nc(-c4ccccc4)cc(N4CCC(O)CC4)n3n2)cc1	38	-2	62*	3
CSc1cccc(CN2CCC(CO)(Cc3ccccc3)CC2)c1	88*	2	2	18
CCOc1ccc2nc(SCC(=O)N3c4ccccc4Sc4ccccc43)sc2c1	-1	7	13	19
Cc1ccc(N(C(=O)CCl)C(C(=O)NC2CCCCC2)c2cccnc2)cc1C (stereo unspecified)	100*	1	-13	70
COC(=O)C1=C(C)NC(=O)/C1=C\N(C)C	1	0	0	-20
COc1ccccc1C(=O)N/C(=C/c1ccc(Br)cc1)C(=O)N1CCCC1	4	0	-6	-3
CC(C)CN(C(=O)COC(=O)c1c(Cl)ccc(Cl)c1Cl)C1CCS(=O)(=O)C1 (stereo unspecified)	24	2	16	4
O=C(NCc1ccccn1)C1CCN(Cc2cccc(OCc3ccccc3)c2)CC1	100*	0	-1	9
COc1ccc(-c2cc3nc(-c4ccccc4)cc(N4CCCC(O)C4)n3n2)cc1 (stereo unspecified)	32	-1	68*	33
O=C(COc1ccc2ccc(=O)oc2c1)N1CCN(c2ccccc2)CC1	69*	2	-10	23
CC(C)(C)c1nnc(NC(=O)c2cccnc2)s1	-5	0	5	-13
COc1ccc(-c2cc(C(=O)Nc3c(Cl)cc(Cl)cc3Cl)c3ccccc3n2)cc1OC	1	2	6	79*
CCOc1ccc(/C=C/C(=O)Nc2cccc(C(C)=O)c2)cc1	-4	9.7*	8	9
Cc1cccc(N2CCN(Cc3cn(C)nc3-c3ccccc3F)CC2)n1	2	0	1	5
CN(C)S(=O)(=O)c1ccc(C(=O)Nc2ccccc2[N+](=O)[O-])cc1	66*	1	-10	4
